An excerpt weighted towards active compounds, which were near 4.7% of everything screened.
ALR inh: inhibitors of human ALR sulfhydryl oxidase, primary screen, biochemical, H2O2 detection, HRP-luminol luminescence, single point | inhibition, % (test concentration not listed) | purified ALR, DTT oxidation | actives 3.8% (n = 290,000) | AID 485317, 2010;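 active = mean replicate inhibition above about 79%, with every replicate also reaching it, limit read from the data; inconclusive = only one of the two criteria met; inactive = mean below limit and not every replicate reaching it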
Target sequence (P55789 whole entry, looked up): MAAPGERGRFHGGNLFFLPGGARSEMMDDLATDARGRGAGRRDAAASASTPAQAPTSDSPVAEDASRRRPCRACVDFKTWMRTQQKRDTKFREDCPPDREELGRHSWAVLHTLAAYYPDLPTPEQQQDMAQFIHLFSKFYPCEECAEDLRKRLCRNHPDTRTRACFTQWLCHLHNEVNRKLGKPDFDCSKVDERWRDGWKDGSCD
Efflux pump inh: inhibitors of Candida efflux pumps in yeast, primary screen, S. cerevisiae, Nile Red, multiplex; inhibition, % at 10 µM; actives 0.44% (n = 330,000); S. cerevisiae Candida pump triplex; AID 485275, 2010;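 active = plate passing quality check with inhibition over a set limit, or well fluorescence over plate mean plus 4 SD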;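 also: Nile Red retained in pooled yeast measured as flow cytometry median fluorescence; higher means more Nile Red kept so more efflux inhibition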
PABP polyA inh: PABP poly(A) RNA binding inhibitors, primary screen, biochemical, fluorescence polarization, uHTS. Polyadenylate-binding protein 1 (Homo sapiens), P11940. inhibition, % at 35 µM. actives 1% (n = 290,000);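 also: calls also rest on retests at 20 µM and on dose response follow-up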
PABP1 MLLE inh: inhibitors of PABP1 MLLE–PAM2 peptide binding, primary screen, biochemical, fluorescence polarization, FITC-PAM2, GST-MLLE | Polyadenylate-binding protein 1 (Homo sapiens), P11940 | inhibition, % at 20 µM | actives 0.36% (n = 360,000) | AID 588489, 2011; in the data active = inhibition above about 35%, passing the limit was not always enough
UBC9 SUMO inh: inhibitors of in vitro SUMOylation cascade, primary screen, biochemical, HTRF, uHTS; SUMO-conjugating enzyme UBC9 (Homo sapiens), P63279; HTRF SUMOylation assay, SAE1/SAE2 + UBC9; inhibition, % at 35 µM; actives 0.36% (n = 290,000); in the data active = inhibition above about 50%, passing the limit was not always enough; inconclusive = no clear call, values can overlap the other calls
Target sequence (P63279 whole entry, looked up): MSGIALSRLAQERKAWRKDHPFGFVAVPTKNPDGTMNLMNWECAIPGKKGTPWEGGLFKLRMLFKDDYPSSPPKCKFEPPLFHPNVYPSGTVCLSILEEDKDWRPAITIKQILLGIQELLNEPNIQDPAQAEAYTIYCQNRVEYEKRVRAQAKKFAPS
eIF4H FP inh: human eIF4H binding inhibitors, primary screen, translation initiation inhibitor project, biochemical, uHTS, fluorescence polarization | AID 2012, 2009 | actives 0.94% (n = 290,000) | Eukaryotic translation initiation factor 4H (Homo sapiens), Q15056 | inhibition, % at 35 µM | eIF4H fluorescence polarization binding assay;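 also: calls also rest on retests at 20 µM and on dose response follow-up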
Hits are given with their value; n = inactive; u = inconclusive; x = not tested or not shown; + = active, no number. Unless noted, no rule for the calls is given here.

SMILES	ALR inh	Efflux pump inh	PABP polyA inh	PABP1 MLLE inh	UBC9 SUMO inh	eIF4H FP inh
C[C@H](CO)N1C[C@H](C)[C@@H](CN(C)Cc2ccccc2)Oc2c(NS(=O)(=O)c3cn(C)cn3)cccc2C1=O	n	n	x	n	x	x
Cc1cccc(N2CCN(C(=O)CCNS(=O)(=O)c3cccs3)CC2C)c1 (stereo not given)	92.5	n	n	n	n	n
COc1ccc(CCNC(=O)c2cccc(S(=O)(=O)N3CCOCC3)c2)cc1OC	x	n	x	n	x	x
O=C(CC1C(=O)NCCN1Cc1ccc(F)cc1)NCCN1CCCc2ccccc21 (stereo not given)	99	n	n	n	n	n
O=C1NC(=Nc2ccccc2)S/C1=C\C=C\c1ccco1	n	n	n	n	n	n
CN1C(=O)N(CC(=O)Nc2ccc3c(c2)OCO3)C(=O)C12CCCCC2	x	x	x	n	x	x
CC1CCN(c2ccccc2NC(=S)NC(=O)C(C)(C)C)CC1	n	n	n	38.8	n	n
CCOC(=O)C1=C(CC)Nc2ccccc2N=C1NC(=O)c1ccc(OC)c(S(=O)(=O)N2CCOCC2)c1	x	x	x	n	x	x
COc1ccccc1NC(=O)Cc1csc(NC(=S)Nc2ccccc2)n1	x	n	n	41	n	n
COc1ccc(NC(NC(=O)c2cccnc2)C(Cl)(Cl)Cl)cc1 (stereo not given)	99	n	n	n	n	n
CCOC(=O)N1CCN(Cc2c(O)ccc3ccccc23)CC1	n	n	n	39.8	n	n
CCOC(=O)c1ccc(-c2c(-c3ccccc3OC)sc3ccc(OC)cc23)cc1F	n	n	x	n	x	x
COc1ccc(C(=O)/C=C/c2ccsc2)cc1CSCC(=O)O	99	n	n	n	n	n
CCN(CCCNC(=O)C1CCC(=O)N1Cc1ccc(F)cc1)c1cccc(C)c1 (stereo not given)	99	n	n	n	n	n
COc1ccccc1NS(=O)(=O)c1cccc(NS(=O)(=O)c2cc(C(=O)O)ccc2Cl)c1	x	x	x	n	x	x
Cc1cc(N2CCN(c3ccccc3)CC2)nc(-c2ccccc2)n1	n	n	n	n	n	n
O=C(c1ccc(S(=O)(=O)N2CCOCC2)cc1)N1CCN=C1SCc1cccnc1	98.9	n	n	n	n	n
CC(C)CN(C(=O)CSc1nc2ccccc2o1)c1c(N)n(Cc2ccccc2)c(=O)[nH]c1=O	n	n	x	n	x	x
Nc1nc(Nc2ccc(Cl)cc2)n[nH]1	99	n	n	n	n	n
NS(=O)(=O)c1ccc(-c2ccc(/C=C3\NC(=S)NC3=O)o2)cc1	n	n	n	n	n	78.8
COCCNC(=S)N/N=C(\C)c1cccc(OC)c1	n	n	n	n	n	n
CCN(C(=O)CN1CCCc2cc(C)ccc21)c1c(N)n(Cc2ccccc2)c(=O)[nH]c1=O	x	x	x	n	x	x
O=C(NCCCN1CCOCC1)c1ccc2c(c1)N(Cc1ccccc1F)C(=O)c1ccccc1S2=O (stereo not given)	n	n	n	n	n	n
O=S(=O)(Nc1ccc(N2CCCCC2)cc1)c1ccc(F)c(F)c1	99	n	n	n	n	n
O=C(O)c1ccc(-c2ccc(O)c(F)c2)cc1	98.0	n	n	n	n	n
SMILES	ALR inh	Efflux pump inh	PABP polyA inh	PABP1 MLLE inh	UBC9 SUMO inh	eIF4H FP inh
Cc1[nH]nc2c1C(=O)CCC2	99.5	n	n	n	n	n
C[n+]1ccc(/C=C/c2c[nH]c3ccc(F)cc23)cc1	n	n	u	n	n	u
CCC(C(=O)OC)n1cnc2scc(-c3ccc(C)c(C)c3)c2c1=O (stereo not given)	n	n	n	n	n	n
Cc1nc(SCC(=O)O)c(C#N)c2c1CCCC2	n	n	82.5	n	n	108.2
CCn1c(=O)n(C)c2c(=O)n(C)c(=O)n(C)c21	x	x	x	n	x	x
Cc1cc(NC(=O)c2sc(Nc3ccc(F)cc3)nc2N)no1	96.9	n	n	n	n	n
Cc1ccc(S(=O)(=O)NC(=S)NC2CCCCC2)cc1	x	n	n	46.6	n	n
Nc1c(C=C2C=CC(=O)C=C2)c(=O)nc2sc(CC(=O)N3CCCCC3)nn12	x	n	x	n	x	x
CC(=O)Nc1ccc(S(=O)(=O)NCc2nc(-c3ccc(C)cc3)no2)cc1	n	n	n	n	n	n
Cc1cc(C)cc(NC(=O)C2CCCN(S(=O)(=O)c3cnc[nH]3)C2)c1 (stereo not given)	n	n	n	n	n	n
COc1ccc(-c2[nH]c(-c3ccc(C)cc3)nc2SCC(=O)NC2CCCC2)cc1	n	n	n	n	n	n
CCN1CCN(CCn2c(=S)[nH]c3cc4c(cc3c2=O)OCO4)CC1	92	n	n	n	n	n
Cc1ccc(NC2=C(Cl)C(=O)OC2OC(=O)c2ccc(C)cc2)cc1 (stereo not given)	n	n	n	n	n	n
O=C(/C=C/c1ccccc1O)c1ccco1	x	n	n	n	n	n
CC(=O)c1ccc(NC(=O)CSc2ccsc2[N+](=O)[O-])cc1	x	x	+	n	n	n
Cc1ccc(NC2=C(NC(=O)c3ccccc3)C(=O)c3ccccc3C2=O)cc1Cl	n	n	n	46	n	n
COc1cccc(NC(=O)c2ccccc2N2C(=O)C3C4C=CC(C5CC45)C3C2=O)c1 (stereo not given)	n	n	n	n	n	n
CCn1c(CN2CCN(c3ccc(Cl)cc3)CC2)nc2ccccc21	95.7	n	n	n	n	n
CC(=O)NC(c1ccc(F)c(F)c1)c1nc(-c2ccccc2)cs1 (stereo not given)	x	x	x	n	x	x
O=C1CCNc2cc3ccccc3cc21	n	n	75	n	n	82
COc1ccc(CCn2c(C)cc(C(=O)CN3C(=O)C(=O)N(Cc4ccco4)C3=O)c2C)cc1	n	n	x	n	x	x
CC(C)CNC(=S)NC(=O)c1csc([N+](=O)[O-])c1	n	n	n	n	n	n
O=C(CC1C[C@H](C(=O)N2CCOCC2)[C@@]2(CCC3CCCC3)c3[nH]c4ccccc4c3CCN2C1=O)NCc1cccc(C(F)(F)F)c1 (stereo not given in full)	x	x	x	n	x	x
COc1ccc(Cl)cc1NC(=O)CN(C)C(C)C(=O)NCC1CCCCC1 (stereo not given)	n	n	n	n	n	n
Cc1ccc(-n2c(O)c(C=Nc3ccccc3-c3n[nH]c(=S)[nH]c3=O)c3ccccc3c2=O)cc1C	x	x	n	n	53	n
COc1ccc(NC(=O)CSc2nnc(NC(C)=O)s2)c([N+](=O)[O-])c1	n	n	n	37	n	n
O=C(CSC1=NC(=O)C(c2ccccc2)C(=O)N1)Nc1ccccc1[N+](=O)[O-] (stereo not given)	95	n	n	n	n	n
O=C(COC(=O)/C=C/c1ccc(S(=O)(=O)N2CCc3ccccc32)cc1)NC1CCS(=O)(=O)C1 (stereo not given)	n	n	n	n	n	n
O=C(N/N=C/c1ccc(O)cc1)c1cncc(Br)c1	99.5	n	n	n	n	n

High-throughput results deposited in PubChem by several laboratories.
